In PubChem BioAssay AID1159580 (chemical genetic matrix, 2015):
Values joined by “and” are separate entries in the source; they are usually repeats but may differ in a detail not shown here. Identical values can stand only once. The whole screen tested about 5,500 compounds, of which about 2,000 (36%) were called active. About 18% were inconclusive and are not listed. Rule as the data show it: active = normalized growth mostly below about 0.91 (no sharp cut-off); inconclusive = no clear call, values can overlap the other calls; inactive = mostly above about 0.92. This is one part of the list.

Experiment: chemical genetic growth profiling, strain panel (AID 1159580);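 also: tested at 20 µM; growth read once vehicle control cultures reached saturation at 30 °C; 1 = growth at the plate median or of vehicle wells; lower values mean less growth of the strain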
Conditions: S. cerevisiae deletion strains, growth OD

Measured: normalized growth

CCCCN(CCCC)CCCOC(=O)c1ccc(N)cc1
inactive: locus YAL013W, strain DEP1, hits give low values 1 | locus YAL021C, strain ccr4, hits give low values 0.992 | locus YAL026C, strain drs2, hits give low values 0.991 | locus YAL030W, strain snc1, hits give low values 0.996 | locus YBL061C, strain skt5, hits give low values 0.986 | locus YBR009C, strain hhf1, hits give low values 0.998 | locus YBR021W, strain FUR4, hits give low values 1.07 | locus YBR023C, strain chs3, hits give low values 0.99 | locus YBR171W, strain sec66, hits give low values 0.986 | locus YBR229C, strain ROT2, hits give low values 0.998 | locus YBR231C, strain swc5, hits give low values 1 | locus YBR279W, strain paf1, hits give low values 0.994 | locus YCL011C, strain gbp2, hits give low values 0.985 | locus YCL016C, strain dcc1, hits give low values 0.99 | locus YCL029C, strain bik1, hits give low values 0.982 | locus YCL061C, strain MRC1, hits give low values 0.987 | locus YCL069W, strain vba3, hits give low values 0.991 | locus YCR088W, strain abp1, hits give low values 0.985 | locus YDL005C, strain med2, hits give low values 0.994 | locus YDL035C, strain GPR1, hits give low values 0.998 | locus YDL040C, strain nat1, hits give low values 0.99 | locus YDL074C, strain BRE1, hits give low values 0.977 | locus YDL101C, strain DUN1, hits give low values 0.979 | locus YDL134C, strain PPH21, hits give low values 1 | locus YDL185W, strain tfp1, hits give low values 0.968 | locus YDL192W, strain arf1, hits give low values 0.994 | locus YDR001C, strain nth1, hits give low values 0.992 | locus YDR069C, strain doa4, hits give low values 0.99 | locus YDR101C, strain arx1, hits give low values 0.986 | locus YDR137W, strain rgp1, hits give low values 0.879 | locus YDR150W, strain NUM1, hits give low values 0.995 | locus YDR159W, strain sac3, hits give low values 0.989 | locus YDR162C, strain NBP2, hits give low values 0.984 | locus YDR195W, strain ref2 0.99 | locus YDR297W, strain sur2, hits give low values 0.993 | locus YDR318W, strain mcm21, hits give low values 0.992 | locus YDR334W, strain swr1, hits give low values 0.983 | locus YDR335W, strain msn5, hits give low values 0.989 | locus YDR388W, hits give low values 0.989 | locus YDR392W, strain spt3, hits give low values 0.983 | locus YDR502C, strain sam2, hits give low values 1.01 | locus YEL003W, strain gim4, hits give low values 0.986 | locus YEL037C, strain rad23, hits give low values 0.991 | locus YEL061C, strain CIN8 (second series), hits give low values 0.981 | locus YEL061C, strain CIN8, hits give low values 0.998 | locus YER015W, strain faa2, hits give low values 0.991 | locus YER016W, strain bim1, hits give low values 0.991 | locus YER110C, hits give low values 0.989 | locus YER111C, strain swi4, hits give low values 1 | locus YER155C, strain BEM2 (second series), hits give low values 0.984 | locus YER155C, strain BEM2, hits give low values 1 | locus YER167W, strain BCK2, hits give low values 0.995 | locus YFR010W, strain ubp6, hits give low values 0.99 | locus YGL078C, strain dbp3, hits give low values 0.992 | locus YGL086W, strain mad1, hits give low values 0.994 | locus YGL167C, strain pmr1, hits give low values 0.991 | locus YGL173C, strain kem1, hits give low values 0.983 | locus YGL227W, strain vid30, hits give low values 0.983 | locus YGL240W, strain doc1, hits give low values 1 | locus YGL248W, strain PDE1, hits give low values 1 | locus YGL253W, strain hxk2, hits give low values 0.991 | locus YGR078C, strain PAC10, hits give low values 0.97 | locus YGR135W, strain pre9, hits give low values 0.994 | locus YGR229C, strain SMI1, hits give low values 0.961 | locus YGR252W, strain gcn5, hits give low values 1.16 | locus YHR013C, strain ard1, hits give low values 0.961 | locus YHR027C, strain rpn1, hits give low values 0.991 | locus YHR030C, strain SLT2, hits give low values 0.965 | locus YHR079C, strain IRE1 (second series), hits give low values 0.977 | locus YHR079C, strain IRE1, hits give low values 0.973 | locus YHR094C, strain hxt1, hits give low values 0.985 | locus YHR129C, strain ARP1, hits give low values 0.989 | locus YHR142W, strain chs7, hits give low values 0.992 | locus YHR200W, strain rpn10, hits give low values 0.996 | locus YIL066C, strain RNR3, hits give low values 0.991 | locus YIL073C, strain SPO22, hits give low values 0.937 | locus YIL125W, strain kgd1, hits give low values 0.987 | locus YIR030C, strain dcg1, hits give low values 0.997 | locus YJL092W, strain hpr5, hits give low values 0.986 | locus YJL095W, strain BCK1 (second series), hits give low values 0.993 | locus YJL095W, strain BCK1, hits give low values 0.967 and 0.982 | locus YJL115W, strain asf1, hits give low values 0.993 | locus YJL129C, strain trk1, hits give low values 1 | locus YJL134W, strain LCB3, hits give low values 0.993 | locus YJL154C, strain vps35, hits give low values 0.987 | locus YJL164C, strain tpk1, hits give low values 0.964 | locus YJL166W, strain qcr8, hits give low values 0.996 | locus YJL168C, strain set2, hits give low values 0.988 | locus YJL187C, strain SWE1 (second series), hits give low values 0.962 | locus YJL187C, strain SWE1, hits give low values 0.992 | locus YJR043C, strain POL32, hits give low values 0.993 | locus YJR066W, strain TOR1, hits give low values 0.95
